Many of the other results were omitted from the sample, so hits are more common in it than they were.
RmlC RmlD mix – inhibitors of RmlC and RmlD coupled enzymes. RmlC/RmlD coupled enzyme inhibition, 384-well mixture HTS. inhibition, % at 5.5 µM. hit rate 0.39% among 110,000. AID 1532; in the data active = inhibition above about 30%, passing the limit was not always enough; inconclusive = no clear call, values can overlap the other calls
HIV RNase H inh-1 – inhibitors of HIV-1 reverse transcriptase RNase H; P04585; RT-RNase H RNA/DNA duplex cleavage, fluorescence; inhibition, % at 10 µM; hit rate 1.9% among 65,000; AID 565; in the data active = inhibition above about 50%
HIV RNase H inh-2 – confirmation of HIV-1 reverse transcriptase RNase H inhibitors | shares compounds with HIV RNase H inh-1 | Recombinant RT RNase H, fluorescent RNA/DNA duplex cleavage | inhibition, % at 10 µM | hit rate 39% among 1,000 | AID 651; in the data active = inhibition above about 48%; inconclusive = no clear call, values can overlap the other calls
The depositor's hits bear a star; ? = inconclusive; . = no result shown.

SMILES | RmlC RmlD mix | HIV RNase H inh-1 | HIV RNase H inh-2
COc1nc(-c2ccccc2)ccc1-c1noc(-c2ccccc2)n1 | -5 | 0 | .
COc1ccccc1N1C(=O)CC(Sc2ncccc2C(=O)O)C1=O (stereo unspecified) | 3 | 14 | .
COCCN(C(=O)C1CC1)c1nnc(-c2ccc(C)cc2)s1 | -4 | . | .
N#Cc1c(NC(=O)c2ccncc2)sc2c1CCC2 | 15 | 64* | 25
Cc1cccc(-c2cc(C(=O)NCCCn3ccnc3)c3ccccc3n2)c1 | 15 | . | .
CCOc1ccccc1C1C(C#N)=C(N)SC(N)=C1C#N | . | -5 | .
COC(=O)c1cccc(N2C(=O)C(Cl)=C(N3CCOCC3)C2=O)c1 | 6 | 83* | 62*
O=C(c1ccc(Cl)c(S(=O)(=O)NCc2ccccc2)c1)N1CCN(c2ccccn2)CC1 | -15 | . | .
O=C(CSCc1cccc(Cl)c1)N1CCN(Cc2ccc3c(c2)OCO3)CC1 | -10 | . | .
COCCCN=C(c1ccco1)n1c(=S)nc(-c2ccco2)n(CCCOC)c1=S | 4 | 63* | 3
Cc1nc(C(=O)NC2CCCCC2)sc1C1(C)CC(c2cccnc2)=NO1 (stereo unspecified) | -56 | . | .
CC(C)Cn1c(SCC(=O)NCc2ccc(Cl)cc2)nnc1-c1cccc(S(=O)(=O)N2CCOCC2)c1 | -3 | . | .
COC(=O)c1oc2ccc(Br)cc2c1NC(=O)c1ccccc1 | ? | 59* | 76*
COc1ccc(C(c2sc3nc(C)nn3c2O)N2CCc3ccccc3C2)cc1 (stereo unspecified) | -9 | 79* | 4
O=C(O)C[C@H]1c2cc(F)ccc2S(=O)(=O)N1C1CCN(Cc2ccccc2)CC1 | -11 | . | .
Cc1ccccc1N1C(=O)C(Cl)=C(N2CCN(c3ccccc3)CC2)C1=O | 14 | 13 | .
CCOC(=O)N1CCN(C(=O)Cn2ccc3c(OC)cccc3c2=O)CC1 | -5 | . | .
COc1ccc(CNC(=O)c2ccc(N3CCC4(CC3)CC(c3ccc(Cl)cc3)=NO4)c(N)c2)cc1 | -34 | . | .
O=S(=O)(c1ccc2nc(-c3ccco3)c(-c3ccco3)nc2c1)N1CCOCC1 | 3 | 76* | 26
Cc1ccc(-c2nc3ccc(NS(=O)(=O)c4ccccc4)cc3[nH]2)o1 | 3 | . | .
O=C(O)C1=C[C@H](c2csc3ccccc23)C[C@H](OCCCCO)O1 | -8 | . | .
O=C(Cc1cccc2ccccc12)N/N=C/c1ccc(Sc2nc3ccccc3s2)o1 | 9 | . | .
COc1ccc(C2=CC3=C(Br)C(=O)C(C)(OC(=O)c4cnc5ccccc5n4)C(=O)C3=CO2)cc1 (stereo unspecified) | -4 | . | .
COc1cccc(-c2nnc3n2N=C(c2cccc(Br)c2)CS3)c1 | -3 | 54* | ?
c1csc(-c2nn3c(C4CCCCC4)nnc3s2)c1 | . | -10 | .
SMILES | RmlC RmlD mix | HIV RNase H inh-1 | HIV RNase H inh-2
O=C1C(Cl)=C(N2CCOCC2)C(=O)N1c1ccccc1Cl | -8 | 70* | 27
O=S(=O)(Cc1ccccc1)c1ccccc1-c1nnc(-c2ccccc2)o1 | -13 | . | .
CN(C)S(=O)(=O)c1ccc(C(=O)OCn2nnc3ccccc3c2=O)cc1 | 10 | . | .
O=C(NCc1ccccc1)c1ccc2nc(-c3ccco3)c(-c3ccco3)nc2c1 | -17 | . | .
c1csc(-c2nn3c(Cn4nnc5ccccc54)nnc3s2)c1 | 1 | -48 | .
CN1/C(=C/C(=O)c2cccs2)Sc2ccccc21 | -15 | . | .
COc1ccc(OC)c(C2CC(=O)N3CN(c4ccccc4)CSC3=C2C#N)c1 (stereo unspecified) | 2 | 4 | .
COc1ccc(-n2c(SCC(=O)N3CCCC3)nc3c([nH]c4ccccc43)c2=O)cc1 | . | 87* | 88*
Cc1cc(C)cc(NC(=O)C2CCCN(c3nc(C)cc(C)n3)C2)c1 (stereo unspecified) | -20 | 70* | 44
Cc1cccc(CNc2ccc(C(CC(N)=O)NC(=O)c3cccc(Br)c3)cc2[N+](=O)[O-])c1 (stereo unspecified) | -11 | . | .
CCn1c(=N)c(C(=O)NC)cc2c(=O)n3cccc(C)c3nc21 | . | -24 | .
CN(C(=O)c1coc(=O)c2ccccc12)c1ccc(F)cc1 | . | 72* | 33
CCOC(=O)C(C(C)=O)c1c(Br)c(O)c(O)c2c(C(=O)c3ccc(C)cc3)coc12 (stereo unspecified) | 6 | 95* | 63*
O=C(CCCSc1nnnn1-c1ccccc1)c1ccc(F)cc1 | -15 | . | .
Cc1nc(N2CCN(C(c3ccccc3)c3ccccc3)CC2)[nH]c(=O)c1C | 4 | 3 | .
Cc1ccc(OC2=NS(=O)(=O)c3ccccc32)cc1 | -14 | . | .
CCN(CC)C(=O)CCNS(=O)(=O)c1ccc(C)cc1 | -20 | . | .
C#Cc1ccc([C@@H]2C=C(C(=O)NC3CC3)O[C@H](OCCCCO)C2)cc1 | -13 | . | .
Cc1cc(NC(=O)CSc2ccc(-c3nc4cc(C)c(C)cc4[nH]3)cn2)no1 | -39 | 70* | 72*
O=c1c2ccccc2sn1-c1cc(S(=O)(=O)N2CCOCC2)ccc1N1CCOCC1 | 9 | 95* | 61*
O=C(CSc1nnc(-c2ccccn2)n1Cc1ccccc1)Nc1ccc2c(c1)OCO2 | 4 | 77* | 6
Cc1ccc(-c2nnn(CC(=O)NCc3ccccc3)n2)c(-n2cnnn2)c1 | 6 | -4 | .
CCc1nc(SCC(=O)c2cccs2)c2oc3ccccc3c2n1 | -5 | . | .
O=C(Nc1ccccc1)c1ccc2nc(-c3ccco3)c(-c3ccco3)nc2c1 | -26 | 100* | 28
O=C(CSc1ncnc2sc3c(c12)CCCCC3)NCc1ccco1 | 11 | -12 | .
SMILES | RmlC RmlD mix | HIV RNase H inh-1 | HIV RNase H inh-2
COCCOc1ccc(C(F)(F)F)cc1Nc1nc2ccccc2o1 | 9 | 56* | 47
Cc1ccc(CNC(=O)C2CC3Cn4c(nc5cc(Cl)c(Cl)cc54)C3N2C)o1 (stereo unspecified) | 0 | . | .
S=C(c1ccc(Cl)cc1)N1CCOCC1 | 3 | 90* | 58*
CCN(CC)C(=O)Cn1c(=O)n(-c2ccccc2)c(=O)c2c3c(sc21)CCC3 | -8 | . | .
O=C1c2ccccc2C(=O)N1SC1CCCCC1 | -6 | 80* | 5
COc1ccc(-c2noc(CSc3nc4ccccc4c(=O)n3-c3ccc(C)cc3)n2)cc1 | -40 | . | .
COc1ccc(C(=S)N(C)C)cc1OC | -5 | 87* | 58*
Cc1cc(C)n2c(=S)[nH]nc2n1 | -16 | 74* | 67*
Cc1c(CN(C)C(=O)c2sc3cc(Cl)ccc3c2Cl)cnn1C | 7 | . | .
COC(=O)c1ccc([C@H]2C=C(C(=O)O)O[C@@H](OCc3ccc(CO)cc3)C2)cc1 | 1 | . | .
Cc1ccc2c(SCC(=O)NCc3ccco3)nc(-c3ccc(F)cc3)nc2c1 | 8 | 75* | 55*
CN1CCCC1CCNc1ccc2sc3ccccc3c(=O)c2c1 (stereo unspecified) | -11 | . | .
COC(=O)c1ccc(OCC(=O)c2ccccc2OC)cc1 | 12 | . | .
CCCc1cc(=O)oc2c(CN3CCOCC3)c(O)ccc12 | 166 | . | .
CCOC(=O)c1c(C)[nH]c(C(=O)COC(=O)CCC2CCCC2)c1C | -4 | . | .
